Shiga toxin inh = A qHTS for Small Molecule Inhibitors of Shiga Toxin | 290,000 compounds, 9.2% hits | inhibition, % at 38.7 µM | Vero cells, Shiga toxin protein synthesis inhibition reporter; in the data active means inhibition mostly above about 28%, no sharp cut-off; inactive means mostly below about 43%; further: 0% is about no effect
SARS PLP yeast = qHTS of Yeast-based Assay for SARS-CoV PLP | 330,000 compounds, 0.19% hits | Potency, µM (doses to about 32.9 µM), inactives show top-dose activity, positive = growth rescue, hits mostly activators | S. cerevisiae expressing SARS-CoV PLpro, growth rescue; calls by dose curve; further: potency means the concentration at half of the fitted maximal effect; 0% is about no effect; nearly all actives have a fitted effect of over 55% in size
Cycloheximide cs = Cycloheximide Counterscreen for Small Molecule Inhibitors of Shiga Toxin. cell reporter, cycloheximide protein synthesis inhibition counterscreen. AID 2314, 2010. max response, %. 300,000 compounds, 12% hits; in the data active means max response mostly above about 13%, no sharp cut-off; inactive means mostly below about 14%; further: read at 38.3 µM for the half of the compounds with a filed dose; 0% is about no effect
AMA1-RON2 inh = qHTS for Inhibitors of AMA1-RON; Towards Development of Antimalarial Drug Lead: Primary Screen | Plasmodium falciparum AMA1 (3D7) - RON2 peptide interaction | AlphaScreen AMA1-biotinylated RON2 peptide binding | Potency, µM (highest dose often 58.2 µM), for inactives: top-dose activity change, negative = inhibition, usual class: inhibitors | AID 720542, 2013 | 360,000 compounds, 0.2% hits;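 further: potency means the concentration at half of the fitted maximal effect; 0% = vehicle wells and -100% = peptide control; nearly all actives have a fitted effect of over 45% in size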
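AMA1 (3D7) with his tag at 25 nM final met compounds first, then biotinylated RON2 peptide at 25 nM; detection used donor plus acceptor beads, 10 µg/mL apiece, read by AlphaScreen after 30 min at room temperature.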
Pf growth 48h = Primary qHTS for delayed death inhibitors of the malarial parasite plastid, 48 hour incubation. P. falciparum luciferase growth in erythrocytes, 48 h. Potency, µM (highest dose often 28.7 µM), without a hit: at the highest dose activity change, negative = inhibition, actives largely listed as inhibitors. 310,000 compounds, 5.9% hits; further: potency means the concentration at half of the fitted maximal effect; on the % scale 0 is the no-effect control and ±100 the full control effect
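Cell-based growth assay: transgenic P. falciparum expressing firefly luciferase, cultured in red cells within RPMI 1640 containing 0.5% w/v Albumax, 24 mM bicarbonate and gentamycin. A drop in luciferase activity indicates inhibition.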
Pf growth 96h = Primary qHTS for delayed death inhibitors of the malarial parasite plastid, 96 hour incubation; P. falciparum luciferase reporter growth, 96 h; Potency, µM (top dose mostly 28.7 µM), without a hit: at the top dose activity change, negative = inhibition, actives largely listed as inhibitors; 320,000 compounds, 6.9% hits; further: potency means the concentration at half of the fitted maximal effect; on the % scale 0 is the no-effect control and ±100 the full control effect
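P. falciparum expressing integrated firefly luciferase grown in erythrocytes (2% hematocrit, 0.05% parasitemia final) with compounds for 96 hours at 37 C, 5% CO2. Growth inhibition read as loss of luminescence after adding luciferase detection reagent.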
* = called active by the depositor; i = inactive; ? = inconclusive; nt = no result shown; [ ] = remark or other dose. Most compounds without a hit are left out; they make up all but 19% or so of the library. Unless noted, the call rests on the fitted dose curve; in most records, active means well fitted curve in the direction sought with a large enough effect; inconclusive means small, poorly fitted or top-dose-only effect, or another doubt; inactive means no such curve, though single readings can be large; an effect the other way counts as inactive or inconclusive.

SMILES	Shiga toxin inh	SARS PLP yeast	Cycloheximide cs	AMA1-RON2 inh	Pf growth 48h	Pf growth 96h
COc1ccc(Cc2nnc(Nc3ccccc3OC)[nH]c2=O)cc1	-10	6%	-2	-7%	?	-5%
CCc1nc2ccc(C(=O)NC3CCN(Cc4ccccc4)CC3)cn2c1N(C)Cc1cc2ccccc2s1	nt	nt	nt	-21%	nt	nt
COc1cc(C(=O)N2CCN(c3cccc(C)c3C)CC2)cc(OC)c1OC	-9	4%	-3	-8%	?	10µM*
CC1CCc2nc(NC(=O)Cc3cccs3)sc2C1 (centres undefined)	94*	-7%	48*	-4%	142%	nt
COc1ccc(S(=O)(=O)Nc2ccc3c(c2)OCCO3)cc1OC	65*	5%	23*	-9%	4%	0%
O=C(COc1cccc(Cl)c1)Nc1nc(-c2ccc(S(=O)(=O)N3CCOCC3)cc2)cs1	8	11%	-2	15%	8.3µM*	9.3µM*
CSCC[C@H](NC(=O)OC(C)(C)C)C(=O)N1CCC(C(=O)N[C@@H](C)C(=O)NC(C)c2ccccc2)CC1 (some centres undefined)	-5	5%	-3	22%	?	6%
O=C(COc1ccc([N+](=O)[O-])cc1Cl)N1CCc2ccccc21	nt	-2%	nt	-9%	nt	nt
CC[C@@]1(C(=O)OC)N[C@H](CN(C)S(=O)(=O)c2ccc(-c3ccccc3)cc2)[C@@H]2C(=O)N(Cc3ccccc3)C(=O)[C@@H]21	nt	2%	nt	-2%	nt	nt
CN1C(CCl)Nc2cc(Cl)c(S(N)(=O)=O)cc2S1(=O)=O (centres undefined)	nt	nt	nt	1%	-20%	12µM*
S=c1nc(Cc2ccc(Cl)cc2)[nH]c2ccccc12	-8	10%	13*	102%	?	?
Cc1ccsc1/C=N/NC(=O)c1cc(-c2ccncc2)nc2ccccc12	-3	-9%	-1	-1%[11.6 µM]	?	?
COc1ccc(CN2C(=O)CNC2=S)cc1	-7	-1%	-4	39%	21%[0.00184 µM]	-6%
O=C(CCCN1C(=O)/C(=C\c2ccccc2)SC1=S)Nc1ccc(O)cc1	3	-1%	26*	-25%	?	3%
O=C(CN1CCN(S(=O)(=O)c2cc(C(F)(F)F)ccc2Cl)CC1)N1CCc2ccccc2C1	nt	-5%	nt	5%	13µM*	?
CCN(CC)c1ccc(/C=N/NC(=O)c2cccc(S(=O)(=O)N3CCOCC3)c2)c(O)c1	-30	8%	-3	41%	10µM*	?
Oc1c(Br)cc(Br)cc1/C=N/Nc1ccc(Cl)nn1	20	-7%	-2	0%	?	?
COc1ccc(C2=NN(C(=O)c3cccs3)C(c3ccccc3O)C2)cc1 (centres undefined)	87	-7%	26*	1%	10µM*	?
CC1(C)Cc2nc3sc(C(=O)NCCCO)c(N)c3cc2CO1	91*	0%	29*	17%	67%	141%
O=S(=O)(c1ccc(-c2nnc(SCc3nnc(-c4ccccc4)o3)o2)cc1)N1CCCC1	14	-3%	-1	25%	?	88%
COc1ccc(OC)c(-n2c(C)ccc2-c2ccc(S(C)(=O)=O)cc2)c1	-3	3%	5	-27%	nt	?
c1ccc(Nc2nc(N3CCOCC3)nc(N3CCOCC3)n2)cc1	2	-10%	-1	2%	?	-13%
N#CCSc1nc2ccc(N3CCCCC3)cc2c(=O)n1Cc1ccccc1	38*	5%	21*	35%	?	nt
COC(=O)c1ccc2c(=O)n(CC3CCCO3)c(SCC(=O)Nc3ccc(OC)cc3OC)nc2c1 (centres undefined)	39	0%	-4	6%	6.6µM*	?
CCOC(=O)c1ccc(-c2ccc(/C=N/NC(=O)Cc3nnc(N)s3)o2)cc1	52*	-2%	42*	46%	-76%	277%
SMILES	Shiga toxin inh	SARS PLP yeast	Cycloheximide cs	AMA1-RON2 inh	Pf growth 48h	Pf growth 96h
Cc1cc(NC(=O)CN(C)C)c([N+](=O)[O-])cc1C	20	0%	15	8%	?	54%
Cc1ccc2[nH]c3c(c2c1)CN(C(=O)CN1CCCc2ccccc21)CC3	69*	1%	19*	-18%	4.1µM*	4.7µM*
CCOC(=O)CNc1ccc(C(=O)OCC)cc1[N+](=O)[O-]	-9	23%	4	-4%	2%	9%
Clc1ccc(Oc2nc(N3CCOCC3)nc(N3CCOCC3)n2)cc1	-11	nt	2	-1%	4%	nt
Cc1ccc(S(=O)(=O)NC(=O)c2cc(C)n(-c3ccc(N(C)C)cc3)c2C)cc1	51*	-56%	19*	-12%	?	3.7µM*
CCNc1nc(NC(C)(C)C)nc(N(CC)n2cnnc2)n1	-16	-3%	1	23%	-26%	nt
O=C(O)CCc1c(C(=O)O)[nH]c2cc(Cl)cc(Cl)c12	4	nt	-3	nt	nt	nt
COc1ccc(P2(=O)Nc3ccccc3N2)cc1	41	-19%	36*	1%	43%	-16%
COc1ccc(-c2[nH]ncc2CNCCCSC)cc1F	-10	-1%	1	0%	-3%	5.2µM*
CC(C#N)Sc1ccc(S(=O)(=O)N2CCCC2)cn1 (centres undefined)	nt	-5%	nt	9%	?	7%
CC(=O)N(c1ccc2oc(=O)sc2c1)S(=O)(=O)c1ccccc1	-1	3%	-3	-15%	-17%	15%
COc1cc(Cl)ccc1OCc1cc(C(=O)N2CCN(C3CCCCC3)CC2)no1	nt	nt	nt	8%	nt	nt
CCCN1CCc2c(sc(NC(=O)Cc3ccc(F)cc3)c2C(N)=O)C1	-5	8%	1	1%	0%	-11%
S=C(N/N=C1\CCc2ccccc21)NC1CCCCC1	112*	-4%	32*	33%	?	-50%
CCCN1C=CC(=C2C(=O)c3ccccc3C2=O)C=C1	-26	-30%	-11	-4%	-94%	6%
O=C(/C=C/c1ccccc1)Nc1cc(NC(=O)/C=C/c2ccccc2)cc(C(=O)O)c1	-4	0%	-3	1%	61%	-4%
CCOC(=O)C1CCN(C(=O)c2cc(C(C)(C)C)nn2Cc2ccccc2)CC1	-23	1%	-1	3%	1.2µM*	1.2µM*
Cc1ccc(C(=O)N/N=C/c2cc(Br)ccc2O)cn1	nt	16%	16*	5%	?	7%
Cn1nc(C(=O)OCC(=O)Nc2cccc(S(=O)(=O)N3CCCC3)c2)c2ccccc2c1=O	-4	1%	-5	-2%	12µM*	-12%
COc1ccc(OC)c(S(=O)(=O)NC2CC(=O)N(c3ccc(C)c(C)c3)C2)c1 (centres undefined)	nt	-2%	nt	-15%	?	?
NS(=O)(=O)c1ccc(NC(=O)CNC(=O)c2ccc3c(c2)OCO3)cc1	nt	-1%	nt	5%	nt	nt

Screening results (PubChem)
